Measurements reported in PubChem BioAssay (EPA / NIEHS).
Where “and” joins values, the source holds several entries; their conditions need not be identical. Equal entries are not always repeated. Records with an inconclusive call do not appear. Calls of active or inactive are those of the source. The calls were made as follows, unless noted: active = hit-call score of the fitted dose curve at least 0.9, where 1 is the maximum; inactive = score below 0.9.

What was measured:
[1] = read-out: Interleukin-8 (IL8), CXCL8 (gene 3576); assay: BSK_BE3C_IL8: BioMAP Diversity Plus: BE3C Assay for Interleukin-8 (IL8) Biomarker Activity (AID 2284280); conditions: primary human bronchial epithelial cells
Procedure, shortened: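 Primary human bronchial epithelial cells (BE3C system) exposed 24 h; IL-8 measured by ELISA and fitted in positive direction versus DMSO. Overt cytotoxicity assessed by SRB total-protein staining in parallel cultures.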

[2] = read-out: Epidermal growth factor receptor (EGFR), EGFR (gene 1956); assay: BSK_BE3C_EGFR: BioMAP Diversity Plus: BE3C Assay for Epidermal growth factor receptor (EGFR) Biomarker Activity (AID 2284281); conditions: primary human bronchial epithelial cells
Procedure, shortened: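 Human primary bronchial epithelial cells (BE3C system) dosed with chemicals; EGFR measured by ELISA at 24 h, fitted in the positive direction relative to DMSO. Cytotoxicity tracked in parallel cultures by SRB total-protein staining.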

KRT18 (gene 3875) = assay: BSK_BE3C_Keratin818: BioMAP Diversity Plus: BE3C Assay for Keratin 818 Biomarker Activity (AID 2284282); conditions: primary human bronchial epithelial cells
Procedure, shortened: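 Chemicals are added to human lung bronchial epithelial primary cells (BE3C system) and incubated 24 h. Keratin 8/18 is then measured by ELISA, with parallel SRB total-protein staining gauging overt cytotoxicity.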

[3] = read-out: Matrix Metallopeptidase 9 (MMP9), MMP9 (gene 4318); assay: BSK_BE3C_MMP9: BioMAP Diversity Plus: BE3C Assay for Matrix Metallopeptidase 9 (MMP9) Biomarker Activity (AID 2284283); conditions: primary human bronchial epithelial cells
Procedure, shortened: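 Human primary bronchial epithelial cells exposed 24 h to compound. MMP9 quantified by ELISA. SRB total-protein staining of parallel cultures assesses cytotoxicity. Positive-direction fit relative to DMSO.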

[4] = read-out: Plasminogen activator inhibitor-1 (PAI1), SERPINE1 (gene 5054); assay: BSK_CASM3C_PAI1: BioMAP Diversity Plus: CASM3C Assay for Plasminogen activator inhibitor-1 (PAI1) Biomarker Activity (AID 2284284); conditions: primary human coronary artery smooth muscle cells;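 also: PAI-1 protein level measured by ELISA 24 h after dosing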
[5] = read-out: Monocyte Chemoattractant Protein-1 (MCP1), CCL2 (gene 6347); assay: BSK_hDFCGF_MCP1: BioMAP Diversity Plus: hDFCGF Assay for Monocyte Chemoattractant Protein-1 (MCP1) Biomarker Activity (AID 2284285); conditions: primary human foreskin fibroblasts
Procedure, shortened: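 Human foreskin fibroblasts (hDFCGF system) were exposed to compound and secreted MCP-1 was measured by ELISA after 24 hours. Activity was fitted relative to DMSO. Cytotoxicity was checked by SRB total-protein staining in parallel cultures.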

[6] = read-out: Intercellular Adhesion Molecule 1 (ICAM1), ICAM1 (gene 3383); assay: BSK_hDFCGF_ICAM1: BioMAP Diversity Plus: hDFCGF Assay for Intercellular Adhesion Molecule 1 (ICAM1) Biomarker Activity (AID 2284287); conditions: primary human foreskin fibroblasts
Procedure, shortened: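 Primary human foreskin fibroblasts (hDFCGF system) dosed with chemical; ICAM-1 quantified by ELISA at 24 h relative to DMSO. Parallel SRB total-protein staining to assess overt cytotoxicity.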

CD40, CD40 (gene 958) = assay: BSK_IMphg_CD40: BioMAP Diversity Plus: IMphg Assay for CD40 Biomarker Activity (AID 2284288); conditions: primary human endothelial cells with macrophages
Procedure, shortened: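 Venular endothelial cells co-cultured with macrophages (human primary), CD40 measured by ELISA 24 h after dosing. Positive-direction fit vs DMSO baseline; cytotoxicity tracked by SRB total-protein staining in parallel cultures.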

[7] = read-out: TIMP metallopeptidase inhibitor 2 (TIMP2), TIMP2 (gene 7077); assay: BSK_hDFCGF_TIMP2: BioMAP Diversity Plus: hDFCGF Assay for TIMP metallopeptidase inhibitor 2 (TIMP2) Biomarker Activity (AID 2284289); conditions: primary human foreskin fibroblasts
Procedure, shortened: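 Primary human foreskin fibroblasts in the hDFCGF system, dosed for 24 h; TIMP-2 level measured by ELISA, fitted in the positive direction against DMSO; cytotoxicity checked in parallel by sulforhodamine B total protein staining.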

[8] = read-out: Interleukin-1 alpha (IL1a), IL1A (gene 3552); assay: BSK_IMphg_IL1a: BioMAP Diversity Plus: IMphg Assay for Interleukin-1 alpha (IL1a) Biomarker Activity (AID 2284290); conditions: primary human endothelial cells with macrophages
Procedure, shortened: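 Human venular endothelial cells co-cultured with macrophages, IMphg system. IL-1α is measured by ELISA 24 h after dosing and fitted in the positive direction against DMSO. Cytotoxicity is assessed by SRB staining of parallel cultures.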

[9] = read-out: E-selectin (Homo sapiens) (UniProt P16581); assay: BSK_IMphg_ESelectin: BioMAP Diversity Plus: IMphg Assay for Eselectin Biomarker Activity (AID 2284291); conditions: primary human endothelial cells with macrophages
Procedure, shortened: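 Human venular endothelial cell–macrophage co-culture, E-selectin measured by ELISA 24 h after chemical dosing. Signal fitted in the positive direction against DMSO as negative control and baseline.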

[10] = read-out: Macrophage colony-stimulating factor (MCSF), CSF1 (gene 1435); assay: BSK_IMphg_MCSF: BioMAP Diversity Plus: IMphg Assay for Macrophage colony-stimulating factor (MCSF) Biomarker Activity (AID 2284293); conditions: primary human endothelial cells with macrophages
Procedure, shortened: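 Co-culture of human venular endothelial cells and macrophages, 24 hours of chemical exposure. M-CSF quantified by ELISA, with parallel SRB total-protein staining for cytotoxicity; activity fitted relative to DMSO.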

[11] = read-out: Interleukin-10 (IL10), IL10 (gene 3586); assay: BSK_IMphg_IL10: BioMAP Diversity Plus: IMphg Assay for Interleukin-10 (IL10) Biomarker Activity (AID 2284294); conditions: primary human endothelial cells with macrophages
Procedure, shortened: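 Human venular endothelial cells cocultured with macrophages, dosed 24 h; IL-10 measured by ELISA, activity relative to DMSO. Cytotoxicity assessed in parallel cultures by sulforhodamine B total-protein staining.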

[12] = BSK_IMphg_SRB.Mphg: Macrophage Viability Assessment in the BioMAP Diversity Plus: IMphg Assay (AID 2284295); conditions: primary human endothelial cells with macrophages
Procedure, shortened: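 Venular endothelial cells co-cultured with macrophages, read 24 h after dosing. Total protein measured by 0.1% SRB staining after 10% TCA fixation, absorbance at 560 nm. Fitted in positive direction against DMSO baseline.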

[13] = read-out: Thrombomodulin, THBD (gene 7056); assay: BSK_LPS_Thrombomodulin: BioMAP Diversity Plus: LPS Assay for Thrombomodulin Biomarker Activity (AID 2284296); conditions: primary human HUVEC with PBMC
Procedure, shortened: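 Human umbilical vein endothelial cells co-cultured with PBMC and stimulated with LPS; cell-surface thrombomodulin measured by ELISA 24 hours after compound. Gain or loss versus DMSO; cytotoxicity checked by SRB staining in parallel cultures.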

CD69, CD69 (gene 969) = assay: BSK_LPS_CD69: BioMAP Diversity Plus: LPS Assay for CD69 Biomarker Activity (AID 2284303); conditions: primary human HUVEC with PBMC
Procedure, shortened: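 Human umbilical vein endothelial cells co-cultured with PBMC under LPS stimulation, chemical exposure 24 h; cell-surface CD69 measured by ELISA and fitted in the positive direction versus DMSO.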

[14] = CCTE_Mundy_HCI_iCellGluta_NOG_NeuriteLength: CCTE's Neurite Outgrowth Assay in iCellGluta cells for Neurite Length, Mundy Lab (AID 2284318; active = hit-call score of the fitted dose curve at least 0.9, where 1 is the maximum)
Procedure, shortened: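 Automated high-content imaging of betaIII-tubulin (Alexa Fluor-488) and Hoechst-stained cells gave neurite length, normalized to the DMSO baseline.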

Measured: AC50

E-selectin (Homo sapiens), sequence (P16581 whole entry, looked up): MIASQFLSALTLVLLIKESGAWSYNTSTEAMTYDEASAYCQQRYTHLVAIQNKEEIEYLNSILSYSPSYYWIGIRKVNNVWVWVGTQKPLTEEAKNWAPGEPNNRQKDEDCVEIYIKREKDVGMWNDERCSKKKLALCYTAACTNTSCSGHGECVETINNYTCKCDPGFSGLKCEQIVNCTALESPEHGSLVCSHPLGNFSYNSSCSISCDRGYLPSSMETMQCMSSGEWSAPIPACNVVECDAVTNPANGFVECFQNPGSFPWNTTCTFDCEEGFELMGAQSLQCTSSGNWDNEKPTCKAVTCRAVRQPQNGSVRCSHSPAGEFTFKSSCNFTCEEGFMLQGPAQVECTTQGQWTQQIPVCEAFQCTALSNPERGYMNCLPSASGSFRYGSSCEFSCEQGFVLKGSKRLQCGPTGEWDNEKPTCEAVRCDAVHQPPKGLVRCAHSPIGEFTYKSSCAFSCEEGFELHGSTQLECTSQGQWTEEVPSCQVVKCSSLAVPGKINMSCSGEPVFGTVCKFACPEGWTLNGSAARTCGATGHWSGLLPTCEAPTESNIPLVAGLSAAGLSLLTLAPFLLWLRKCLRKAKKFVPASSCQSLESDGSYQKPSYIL

NCC(F)(F)C(F)(F)C(F)(F)C(F)(F)C(F)(F)C(F)(F)F
not listed: [14]
inactive: all other assays above

NCC(F)(F)C(F)(F)C(F)(F)C(F)(F)C(F)(F)C(F)(F)C(F)(F)C(F)(F)F
not listed: CD69, CD69 (gene 969) | [14]
inactive: all other assays above

CCN=C1C=CC(=C(c2ccc(N(CC)CC)cc2)c2ccc(N(CC)CC)cc2)c2ccccc21
inactive: [2] | [13]
active: [1] 4.21 µM and 3.7 µM | KRT18 (gene 3875) 1.61 µM and 1.51 µM | [3] 1.07 µM and 490 nM | [4] 5.67 µM and 5.38 µM | [5] 1.63 µM and 1.44 µM | [6] 1.9 µM and 1.77 µM | [7] 677 nM and 195 nM

OCCCC(F)(F)C(F)(F)C(F)(F)C(F)(F)C(F)(F)C(F)(F)C(F)(F)C(F)(F)F
inactive: [14]
active: [1] 11.4 µM and 8.23 µM | [2] 33 µM and 21.3 µM | KRT18 (gene 3875) 39.6 µM and 42.8 µM | [3] 50 µM and 48.2 µM | [4] 48.3 µM and 45.4 µM | [5] 7.74 µM and 7.47 µM | [6] 15.3 µM and 9.92 µM | CD40, CD40 (gene 958) 10.1 µM and 10.9 µM | [7] 19 µM and 14.6 µM | [8] 47.7 µM and 51 µM | [9] 14.3 µM and 11.4 µM | [10] 44.4 µM and 42.1 µM | [11] 40.8 µM and 32.2 µM | [12] 16.7 µM and 30 µM | [13] 52.8 µM and 52.3 µM | CD69, CD69 (gene 969) 22.1 µM and 43.1 µM

NC(=O)C(F)(F)C(F)(F)C(F)(F)F
not listed: CD69, CD69 (gene 969) | [14]
inactive: all other assays above

O=S(=O)(O)CCC(F)(F)C(F)(F)C(F)(F)C(F)(F)F
not listed: CD69, CD69 (gene 969) | [14]
inactive: all other assays above
